# Source: PubChem
# Rows were chosen to be rich in hits. Some 11% of all compounds tested hit in one or more screens of this group.
# PNC inhibitor – perinucleolar compartment assembly inhibition; activity change (PNC), negative = inhibition, % at 10 µM; PC3M PTB-GFP, PNC prevalence imaging, 16 h; hits give low values; 140,000 compounds, 3.1% hits;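 active means readout at or below -70, meaning at least 70% loss of cells showing the perinucleolar compartment, a nuclear body marking cancer cells; inconclusive means readout between -30 and a set limit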;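 further: plate controls were DMSO wells for no effect and camptothecin positive control wells for full effect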
#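 PC3M cells stably expressing PTB-GFP, 750–1000 cells/well, treated 16 h at 37 °C with compound (23 nl of library stock), in duplicate. After paraformaldehyde fixation and Hoechst stain, imaged at 20x; PNC prevalence scored by image analysis.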
# HPGD block – HPGD (human) dehydrogenase inhibition. P15428. purified HPGD, NADH fluorescence kinetic, PGE2 substrate. Potency, µM, inactives show at the top dose activity change, negative = inhibition, actives largely listed as inhibitors. 150,000 compounds, 4.3% hits. AID 894; active means well fitted inhibition curve with a large enough effect, not every such curve was filed as active; inconclusive means small, poorly fitted or top-dose-only effect, or another doubt; inactive means no such curve, though single readings can be large or run the other way; further: potency means the concentration at half of the fitted maximal effect; on the % scale 0 is the no-effect control and ±100 the full control effect
# Target sequence (P15428 whole entry, looked up): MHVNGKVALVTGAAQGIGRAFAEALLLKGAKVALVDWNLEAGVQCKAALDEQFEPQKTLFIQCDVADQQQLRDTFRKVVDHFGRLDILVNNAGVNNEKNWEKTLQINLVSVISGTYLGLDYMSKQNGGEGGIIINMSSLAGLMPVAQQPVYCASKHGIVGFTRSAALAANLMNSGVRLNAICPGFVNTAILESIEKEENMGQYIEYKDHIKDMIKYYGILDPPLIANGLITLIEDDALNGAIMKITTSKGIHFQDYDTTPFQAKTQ
#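 20 nM HPGD preincubated 15 min at room temperature with compound in 50 mM Tris-HCl pH 8, 0.01% Tween 20. Started with 1 mM NAD+ and 30 uM prostaglandin E2; NADH fluorescence (360/450 nm) read 5 times over 30-s intervals, last minus first.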
# ALDH1A1 block – blocks purified human ALDH1A1 activity | P00352 | Purified ALDH1A1, NADH fluorescence, propionaldehyde substrate | 220,000 compounds, 7.3% hits | Potency, µM (series often up to 75.3 µM), for inactives: top-dose activity, negative = inhibition, most hits filed as inhibitors | AID 1030; active means well fitted inhibition curve with a large enough effect, not every such curve was filed as active; inconclusive means small, poorly fitted or top-dose-only effect, or another doubt; inactive means no such curve, though single readings can be large or run the other way;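 further: potency means the concentration at half of the fitted maximal effect; plate controls were no enzyme wells and a reference inhibitor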
# Target sequence (P00352 whole entry, looked up): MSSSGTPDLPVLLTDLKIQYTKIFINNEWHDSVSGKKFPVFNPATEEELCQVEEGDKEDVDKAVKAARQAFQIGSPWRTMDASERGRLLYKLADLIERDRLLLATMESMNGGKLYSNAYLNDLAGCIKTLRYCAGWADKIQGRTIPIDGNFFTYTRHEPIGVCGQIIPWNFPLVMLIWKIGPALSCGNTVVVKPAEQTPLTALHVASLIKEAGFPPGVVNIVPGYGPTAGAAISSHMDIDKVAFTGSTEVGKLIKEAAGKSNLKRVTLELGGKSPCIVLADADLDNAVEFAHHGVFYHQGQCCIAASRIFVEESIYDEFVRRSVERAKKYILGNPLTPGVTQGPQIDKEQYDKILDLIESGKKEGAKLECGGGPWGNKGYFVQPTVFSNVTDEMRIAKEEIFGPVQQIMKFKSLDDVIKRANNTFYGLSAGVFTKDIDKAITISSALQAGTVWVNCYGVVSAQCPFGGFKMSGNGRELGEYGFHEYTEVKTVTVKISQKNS
# HTT cytoprotect – cytoprotection in Huntington HTT-Q103 PC12 cell model. PC12 HTT-Q103 induced, cytoprotection, ATP luminescence, 40 h. Potency, µM (doses to about 56.4 µM), for inactives: cytoprotection (ATP increase), usual class: activators. 230,000 compounds, 0.14% hits; further: potency means the concentration at half of the fitted maximal effect; % of control where 0% means no effect; nearly all actives have a fitted effect of over 45% in size
#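 Huntington model: PC12 line, ecdysone-inducible HTTQ103 exon1–GFP, tebufenozide 100 nM. Test articles in a dose series. Endpoint luminescence from cellular ATP.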
# CBFb RUNX1 block – inhibitors of human CBF-beta and RUNX1 interaction; Q01196+Q13951; AlphaScreen CBFb-His/RUNX1-biotin binding, biochemical; Potency, µM (top dose mostly 59.8 µM), for the others: at the highest dose activity, negative = inhibition, usual class: inhibitors; 230,000 tested, under 10 active; AID 1477; further: % of control where 0% means no effect
#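 CBF-beta (His) and RUNX1 (biotin), 30 nM each; 20 min preassociation; + compound, 15 min; + beads 50 ng each (Ni, streptavidin), 90 min; RT; AlphaScreen read.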
# HttQ103 aggreg – mutant huntingtin aggregation inhibition; PC12 HttQ103-GFP aggregates, Acumen cytometry, 40 h; Potency, µM (highest dose often 46.1 µM), inactives show top-dose activity change, negative = inhibition, hits mostly inhibitors; 220,000 compounds, 1.1% hits; AID 1688; further: potency means the concentration at half of the fitted maximal effect; on the % scale 0 is the no-effect control and ±100 the full control effect; nearly all actives have a fitted effect of over 60% in size
#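 Steps: seed 1500 PC12 HTTQ103-GFP cells/well; add tebufenozide, 100 nM final; add compound titration; add ATPLite reagent; quantify GFP aggregates by laser scanning cytometry.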
# * hit, by the source's call; u = inconclusive; x = not tested or not shown; [ ] = remark or other dose. Unless noted, the call rests on the fitted dose curve; in most records, active means well fitted curve in the direction sought with a large enough effect; inconclusive means small, poorly fitted or top-dose-only effect, or another doubt; inactive means no such curve, though single readings can be large; an effect the other way counts as inactive or inconclusive.
SMILES,PNC inhibitor,HPGD block,ALDH1A1 block,HTT cytoprotect,CBFb RUNX1 block,HttQ103 aggreg
CCN1C=C(C(=O)OC)C(c2cccc(C)c2)C(C(=O)OC)=C1,-80*,u,u,-7%,18%,2%
Cc1cc(C(C)(C)C)oc1C(=O)N(CC(=O)NC1CCCC1)Cc1ccccc1,u,-9%,u,28%[10 µM],5%,-8%
CN(C)c1ccc(/C=C(/C(=O)c2ccc(Cl)cc2Cl)n2cncn2)cc1,27,-21%,1.1µM*,-4%[1.9 µM],-1%,9%
O=C(/C(=C/O)N=Nc1ccccc1Cl)c1ccccc1,x,x,7.9µM*,-1%[10 µM],u,-14%
O=C(CSc1nc2cc(Cl)ccc2s1)c1ccco1,-7,22µM*,u,3%,-6%,3%[9.22 µM]
N#Cc1ccccc1Cn1c(=O)n(Cc2ccc(C(=O)NCc3ccco3)cc2)c(=O)c2sccc21,97,-7%,25µM*,0%,-13%,2%
Cc1ccc(-c2nnc(N3CCN(C(=O)CN4CCOCC4)CC3)c3ccccc23)cc1,u,-10%,18µM*,8%[10 µM],-1%,0%
COc1ccccc1/C=C/C(C)=O,25,-27%,-13%,x,-4%,-6%
O=C(Nc1nc2ccc(F)cc2s1)c1cccs1,x,x,-7%,-59%,4%,-10%
CC(=O)Nc1ccccc1-c1nc2ccc(C(=O)N3CCN(c4cccc(C)c4)C(C)C3)cc2[nH]c1=O (configuration not stated),u,-14%,-2%,-14%,-6%,-9%
COc1ccc(C2OCC3(COC(C)=O)C(C)C=C(C)C2C3C)cc1 (configuration not stated),x,-2%,5%,-36%[1.9 µM],11%[21.7 µM],x
COc1ccccc1N1CCN(C(=O)CSc2nc(-c3ccco3)cc(C(F)(F)F)n2)CC1,-15,-26%,7.9µM*,-8%,-9%,-5%
Cc1ccc(C(=O)OCC(=O)Nc2cc(F)ccc2F)cc1NC(=O)c1ccco1,4,-17%,-4%,3%,3%,-1%
COc1ccc(C2=NN(C(=O)CSc3nnc(-c4ccccc4F)o3)C(c3ccco3)C2)cc1 (configuration not stated),u,-23%,u,-4%[10 µM],-7%,8%
CCC(CC)C(=O)Oc1c(Sc2ccccc2[N+](=O)[O-])c(C)nn1C(C)(C)C,u,-25%,2.2µM*,8%[10 µM],10%,-4%
Fc1ccccc1Nc1n[nH]c(=S)s1,x,x,7.1µM*,-21%,-1%,-3%
COc1cc2nc(N3CCN(C(=O)OCc4ccccc4)C(C(=O)NC(C)(C)C)C3)nc(N)c2cc1OC (configuration not stated),x,u,u,x,-1%,x
CN(C)CCOC(=O)c1ccc(N)cc1,x,1%,-2%[13.5 µM],8%[10 µM],x,x
COc1cc(-c2nnc(-c3ccccc3)o2)cc(OC)c1OC,14,u,u,-3%[10 µM],7%,12%
CN1CCN(C(=O)/C(=C/c2ccc(F)cc2)c2ccsc2)CC1,x,x,-9%,13%[10 µM],12%,3%
CCn1c(SCC(=O)Nc2sc3c(c2C#N)CCC(C(C)(C)C)C3)nnc1-c1ccco1 (configuration not stated),24,-23%,40µM*,-36%,7%,11%
CN(Cc1ccccc1)S(=O)(=O)c1cccs1,u,-25%,-3%,-7%,7%,-28%
Cc1c(NC(=O)CSc2ccc(Cl)cc2)cccc1-c1nc2cc(Cl)ccc2o1,-113*,-12%,20%,x,4%,7%
CC(NC(=S)Nc1ccccc1C(F)(F)F)C1CC2CCC1C2 (configuration not stated),x,x,u,u,18%,-5%
CC(=O)N1CCC2(CC1)CN(c1ccncc1)C2,x,-13%,10%,-3%,x,x
SMILES,PNC inhibitor,HPGD block,ALDH1A1 block,HTT cytoprotect,CBFb RUNX1 block,HttQ103 aggreg
CC(C)C1C(=O)NC(=S)N1S(=O)(=O)c1ccc(C(C)(C)C)cc1 (configuration not stated),17,-15%,11µM*,-2%,-4%,-8%
C/C(CCC(=O)OC[C@@H]1O[C@H](C#Cc2ccccc2)C=C[C@@H]1Oc1ccc(C)cc1)=N/O[C@@H](C)CN1CCCCc2nc(C)c(C)cc21,x,x,8%[13.5 µM],2%[10 µM],22%[13.1 µM],x
O=C(CN1CCN(c2ccccc2)CC1)Nc1cccc(C(F)(F)F)c1,32,-14%,1%,-14%,2%,-18%
Cc1cc(C)n(-c2ccc3cccc(NS(C)(=O)=O)c3n2)n1,-14,-7%,2%,-59%,2%,8.9µM*
N#CCCN(C(=O)CN1C(=O)NC2(CCCC2)C1=O)c1ccccc1F,37,-10%,7.9µM*,1%,-3%,10%[9.22 µM]
Nc1nnc(SCc2ccccc2Cl)s1,20,-7%,0%,-10%[0.074 µM],1%,14%
COCCNC(=O)COc1ccc(C)cc1C,-23,14µM*,-14%,13%[10 µM],4%,6%
O=C(/C=C/c1c(Cl)cccc1Cl)NCc1ccco1,32,u,8%,-4%[10 µM],3%,-7%
Cc1ccccc1NC(=O)N1CCN(C(=O)c2ccco2)CC1,x,x,7%,-4%,6%,-17%
CC(C)c1ccc(C2C3CSCC=C3C(C#N)=C(N)C2(C#N)C#N)cc1 (configuration not stated),12,u,16µM*,u,-5%,30%
CCCC(=O)C1=C(O)C(C(=O)OC)C(C)(C)CC1=Nc1cccc2ccccc12 (configuration not stated),u,-21%,-4%,3%[1.9 µM],7%,11µM*
C[C@@H]1C(=O)O[C@@H]2C[C@@]34[C@H]5C[C@@H](C(C)(C)C)[C@@]36[C@@H](OC(=O)[C@@H]6O)O[C@]4(C(=O)O5)[C@@]12O,x,x,x,1%,x,x
CC(=O)Oc1cccc(N2C(=O)C3C4C=CC(C4)C3C2=O)c1 (configuration not stated),-1,-10%,10%,-16%[10 µM],2%,5%
CC(C)(C)C(=O)/C=c1\[nH]c(=O)/c(=C\c2ccc(F)cc2)s1,-28,-14%,4%,0%,-7%,-10%
CSc1nsc(/C=C/Nc2ccc(C)cc2)c1C#N,-11,14µM*,7.5µM*,-5%,25%,19%
C=CCOC(=O)c1[nH]c2c(c1C)C(=O)CC(c1ccco1)C2 (configuration not stated),-29,-13%,u,-44%,-10%,14%
Cc1cc(=O)oc2c(OS(C)(=O)=O)c(OS(C)(=O)=O)ccc12,x,-10%,-10%[13.5 µM],18%[10 µM],x,x
